FLuc counter: qHTS profiling assay for firefly luciferase inhibitor/activator using purifed enzyme and Km concentrations of substrates (counterscreen for miR-21 project); Potency, µM (series often up to 57.5 µM), for the others: top-dose activity change, negative = inhibition, usual class: inhibitors; 360,000 compounds, 6.9% hits; Luciferin 4-monooxygenase (Photinus pyralis), P08659; purified FLuc, Km substrates, luminescence inhibition;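 note: plate controls were vehicle for no effect and reference inhibitor for full effect; nearly all actives have a fitted effect of over 55% in size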
Target sequence (P08659 whole entry, looked up): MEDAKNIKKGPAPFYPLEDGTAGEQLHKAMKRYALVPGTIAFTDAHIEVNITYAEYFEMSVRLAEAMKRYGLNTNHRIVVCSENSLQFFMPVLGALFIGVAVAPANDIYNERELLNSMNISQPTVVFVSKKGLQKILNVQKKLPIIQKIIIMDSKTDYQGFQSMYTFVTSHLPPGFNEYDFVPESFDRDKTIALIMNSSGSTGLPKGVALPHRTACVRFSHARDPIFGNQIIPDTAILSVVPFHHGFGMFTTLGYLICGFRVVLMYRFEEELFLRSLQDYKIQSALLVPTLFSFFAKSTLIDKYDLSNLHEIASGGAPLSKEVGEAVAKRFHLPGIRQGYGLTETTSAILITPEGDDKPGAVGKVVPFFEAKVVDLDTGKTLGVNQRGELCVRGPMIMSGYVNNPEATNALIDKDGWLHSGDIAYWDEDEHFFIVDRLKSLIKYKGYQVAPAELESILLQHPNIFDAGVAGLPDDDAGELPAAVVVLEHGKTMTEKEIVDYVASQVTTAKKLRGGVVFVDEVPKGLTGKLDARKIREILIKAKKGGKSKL
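Purified P. pyralis luciferase (10nM final) with 10uM D-luciferin and 10uM ATP (Km levels) in 50mM Tris acetate pH 7.5, 10mM Mg acetate, 0.01% Tween-20, 0.05% BSA; qHTS 6-point titration, ~60 µM downward; luminescence read.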
Rab9 promoter act: qHTS Assay for Rab9 Promoter Activators. 320,000 compounds, 2.8% hits. AID 485297, 2010. Huh7 Rab9 promoter-luciferase reporter, luminescence, 24 h. Potency, µM (titrated, usually from 9.22 µM), without a hit: at the top dose activation, negative = inhibition, actives largely listed as activators; note: % of control where 0% means no effect; nearly all actives have a fitted effect of over 60% in size
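Using Huh7 cells stably transfected with Rab9 promoter–luciferase, compounds were incubated 24 h at 37 °C, 5% CO2; luciferase luminescence was read 10 min after reagent addition.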
NPC1 prom act: qHTS Assay for NPC1 Promoter Activators. Huh7 NPC1 promoter luciferase reporter, 24 h. Potency, µM (top dose mostly 9.22 µM), for inactives: top-dose activation, most hits filed as activators. 320,000 compounds, 2.4% hits. AID 485313, 2010; note: % of control where 0% means no effect; nearly all actives have a fitted effect of over 60% in size
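Cells: Huh7 expressing luciferase under the NPC1 promoter, 1500/well. Seeded 2 h, compound added, incubated 24 h at 37 °C. Luciferase reagent, 10 min ambient, then luminescence.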
ELG1 genotoxic: qHTS screen for small molecules that induce genotoxicity in human embryonic kidney (HEK293T) cells expressing luciferase-tagged ELG1. Potency, µM (titrated, usually from 46 µM), for the others: at the top dose activity change, positive = activation, actives largely listed as activators. HEK293T ELG1-luciferase reporter, luminescence, 16 h. 330,000 compounds, 1.3% hits; note: % of control where 0% means no effect; nearly all actives have a fitted effect of over 60% in size
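ELG1-luciferase HEK293T cells, 2,000/well; compound pinned in; 16 hr, 37 °C, 5% CO2; ONE-Glo, 30 min RT; luminescence on CCD imager.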
SMN2 splice up: qHTS Assay for Enhancers of SMN2 Splice Variant Expression; AID 1458, 2008; 210,000 compounds, 2.8% hits; Potency, µM (top dose mostly 46.1 µM), for the others: at the highest dose activity change, positive = activation, hits mostly activators; HEK293 SMN2-luciferase splicing reporter, luminescence, 30-36 h; note: % of control where 0% means no effect; nearly all actives have a fitted effect of over 55% in size
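HEK293 cells carry an SMN2 […]–luciferase reporter in which exon 7 inclusion puts luciferase in frame. Cells were plated 10-12 h before compound addition, then incubated 30-36 h at 37C. ONE-Glo luminescence was read; sodium butyrate at 4.5 mM final served as control.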
ELG1 DNA repair: qHTS screen for small molecules that inhibit ELG1-dependent DNA repair in human embryonic kidney (HEK293T) cells expressing luciferase-tagged ELG1 | AID 504467, 2011 | HEK293T ELG1-luciferase reporter, luminescence, 16 h; DNA damage induced by 5-fluorouridine | 330,000 compounds, 2.3% hits | Potency, µM (doses to about 46.1 µM), inactives show at the top dose activity change, negative = inhibition, most hits filed as inhibitors; note: % is set by controls: 0 for no effect and ±100 for the full control effect; nearly all actives have a fitted effect of over 55% in size
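Overnight (16 hr) co-exposure of 2,000 cells/well to 5-fluorouridine and compound at 37 °C preceded detection. Luciferase was quantified via ONE-Glo luminescence; loss of signal denotes inhibition.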
Active calls of the source: *; ? = inconclusive; nt = no result shown; [ ] = remark or other dose. In the library only some 9.2% were active in any assay of this set; here they are far more common. Calls come from the whole dose curve; as a rule, active = well fitted curve in the direction sought with a large enough effect; inconclusive = small, poorly fitted or top-dose-only effect, or another doubt; inactive = no such curve, though single readings can be large; an effect the other way counts as inactive or inconclusive. Potency is the fitted concentration of half-maximal effect.

SMILES | FLuc counter | Rab9 promoter act | NPC1 prom act | ELG1 genotoxic | SMN2 splice up | ELG1 DNA repair
O=C(N/N=C/c1ccccc1)NC1CCCCC1 | ? | 22% | 16% | 14% | 26% | ?
COCCn1c(=NC(=O)c2cc(-c3cccs3)nc3ccccc23)sc2cc(S(N)(=O)=O)ccc21 | 1% | -7% | -10% | -13% | -19% | 6.5µM*
N#C/C(C(N)=O)=c1/ccc2c(c1)N1C3=C(CCCC3)CC3CCCCC31N=2 (centres undefined) | 8.5µM* | -6% | -10% | -28% | -15% | 21µM*
O=C(Cn1cnc2c(NCc3ccccc3)ncnc21)N1CCN(c2ccccn2)CC1 | nt | nt | nt | 1% | nt | -8%
COc1cc(S(=O)(=O)NCc2ccc(F)cc2)ccc1-n1cnnn1 | 1% | 0% | -3% | -1% | nt | -1%
COC(=O)c1ccc(NC(=O)CSc2ccc(-c3ccccn3)nn2)cc1 | -20% | 20% | 15% | 11% | nt | 4%
COc1cccc(-c2nn(-c3ccc(F)cc3)cc2C(=O)NCC2CCCO2)c1 (centres undefined) | 17µM* | -2% | 0% | -6% | nt | ?
Cc1cc(=O)[nH]c2nnc(-c3ccc(Br)cc3)n12 | 0.95µM* | ? | 2.8µM* | ? | nt | ?
COc1cc(C2/C(=C(\O)c3ccc4c(c3)OCCO4)C(=O)C(=O)N2c2nnc(C)s2)cc(OC)c1OC (centres undefined) | 6% | 0% | -2% | 1% | nt | ?
Cc1[nH]cnc1C(=O)N/N=C/c1ccc([N+](=O)[O-])s1 | ? | 24% | 3% | -5% | nt | ?
O=C(Nc1cccc([N+](=O)[O-])c1)C1C2CCCCC21 (centres undefined) | -9% | 15% | 2% | 0% | nt | 16%
CSc1nc(N)nc2c1ncn2CC(=O)NCc1ccccc1 | nt | nt | nt | -4% | nt | -12%
CCOc1ccc(C(C)NC(=O)c2cc(=O)[nH]c3ccccc23)cc1OCC (centres undefined) | 0% | -2% | -9% | 1% | nt | 0%
Cc1ccccc1Nc1nc(N)nc(COC(=O)c2cccn2C)n1 | 17µM* | ? | 3.5µM* | 16µM* | 11µM* | ?
Cc1nc(NC(=O)c2ccc(Br)o2)sc1C | 7.6µM* | ? | ? | 17% | ? | ?
CCN(CC)c1ccc(C=Nc2ccccc2C)c(O)c1 | 1.3µM* | ? | ? | 5% | 27% | 10%
O=C(COc1cccc2cccnc12)N/N=C/c1ccc(O)cc1 | 17µM* | 1% | -4% | -5% | 12% | 15%
O=C1C(C=NCCCN2CCCC2=O)=C(O)c2ccccc21 | 19µM* | ? | ? | 18µM* | ? | ?
COc1ccc(CNC(=O)Cc2c(C)c3ccc(O)cc3oc2=O)cc1 | 7.6µM* | nt | nt | nt | -1% | nt
CN(C)c1ccc(NC(=O)Cn2cc(S(=O)(=O)Cc3ccccc3Cl)c3ccccc32)cc1 | 9.5µM* | nt | nt | nt | nt | nt
CC(C)Oc1ccc(C(=O)Nc2cccc(S(=O)(=O)N3CCCC3)c2)cc1 | nt | nt | nt | -2% | nt | 23µM*
COc1ccc(-c2ccc3c(N)c(C(=O)NC(C)C)sc3n2)cc1OC | 17µM* | 12% | 0% | 2% | nt | -22%
COc1cccc(OC)c1C(=O)Nc1nc2cc3c(cc2s1)OCO3 | 2% | 9% | 10% | -3% | nt | 4%
CCC(Sc1nnc(-c2ccc(F)cc2)c(-c2ccc(F)cc2)n1)C(=O)NC1CCCC1 (centres undefined) | -2% | nt | nt | nt | nt | nt
CC(=O)c1cccc(NS(=O)(=O)c2ccc3c(c2)N(C(C)=O)CCO3)c1 | 1% | -4% | 1% | -4% | nt | -1%
SMILES | FLuc counter | Rab9 promoter act | NPC1 prom act | ELG1 genotoxic | SMN2 splice up | ELG1 DNA repair
CC1=CC(C)(C)N2C(=O)C3(NCCc4c3[nH]c3ccccc43)c3cccc1c32 (centres undefined) | 4% | -15% | -4% | -3% | nt | -20%
Cc1ccc(C(=O)CNc2ccccc2)cc1 | 9.5µM* | 24% | 19% | ? | nt | ?
Cc1ccc(NC(=O)COC(=O)CCc2c[nH]c3ccccc23)c(C)c1 | -1% | 1% | -1% | 3% | nt | 0%
CN1CCCN(C(=O)c2cc(-c3cccc4ccccc34)nc3ccccc23)CC1 | -19% | -5% | -4% | -8% | nt | -22%
N#Cc1ccccc1S(=O)(=O)N1CCN(CC(=O)Nc2ccccc2C(=O)NC2CC2)CC1 | -1% | 2% | -4% | -7% | nt | ?
CCCCn1c(N)c(N(CC(C)C)C(=O)CCC2CCCCC2)c(=O)[nH]c1=O | 1% | -2% | -11% | 15% | nt | -19%
CCOC(=O)c1[nH]c(C)c(C(=O)NCC2CCCO2)c1C (centres undefined) | 0% | 5% | 1% | -4% | -16% | 0.73µM*
CC(=O)c1c(C)[nH]c(C(=O)Nc2ccccn2)c1C | 9.5µM* | 3.2µM* | 1.3µM* | 10µM* | nt | ?
CC(C)N(CCNC(=O)c1oc(=O)c2ccccc2c1-c1ccccc1)Cc1ccco1 | 5% | -5% | -4% | 0% | -40% | 0%
O=C1c2ccccc2NC(c2ccco2)N1/N=C/c1ccco1 (centres undefined) | -5% | ? | 22% | 13% | ? | ?
Cc1ccc(-n2ncc3c(=O)n(CC(=O)OCc4ccccc4)cnc32)cc1 | ? | 18% | 7% | 8% | -8% | ?
COc1cccc([C@@H]2Oc3ccc(OC)cc3C[C@H]2OC(=O)NS(=O)(=O)c2ccc(C)cc2)c1 | nt | nt | nt | nt | 18% | nt
Brc1ccc(-c2nnc(-c3ccccc3Br)o2)cc1 | 1.3µM* | 0.71µM* | 1.1µM* | 2.9µM* | 14µM* | ?
CCC(=O)c1cn(CC(=O)Nc2ccc(C)cc2C)c2ccccc12 | 1% | 0% | -2% | -1% | nt | -24%
COC(=O)Cc1cc(=O)[nH]c(/N=C(\N)Nc2ccc(C(C)C)cc2)n1 | -10% | -4% | -5% | -3% | nt | -20%
CN(C)c1ccc(/C=N/O)cc1 | -19% | 10% | 4% | 5% | 27% | 23%
Cc1ccn2c(Nc3ccc4c(c3)OCO4)c(-c3ccc(N(C)C)cc3)nc2c1 | ? | nt | nt | nt | 16µM* | nt

Assay outcomes as filed in PubChem BioAssay.
